An excerpt weighted towards active compounds, which were near 1.3% of everything screened.
cardiac RTF act: cardiac RTF calcium sensitivity activators, primary screen, biochemical, IANBD-TnC fluorescence, EC20 calcium; IANBD-labeled TnC RTF fluorescence at EC20 calcium; 0% EC20 calcium, 100% full calcium; activation, % at 7.2 µM; actives 0.24% (n = 340,000); AID 493008, 2010;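 active = activation above the mean over all tested compounds plus 3 SD, cut at about 30% in these data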;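 note: rise in fluorescence read as greater calcium sensitivity of cardiac thin filaments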
CRFBP-R2 agonist: agonists of CRF-BP/CRF-R2 complex, primary screen, cell-based, HEK293, calcium dye fluorescence, uHTS; actives 0.46% (n = 350,000); activation, % at 13.2 µM; CRF-binding protein / CRF receptor 2 complex (human); calcium dye fluorescence (FLIPR); percent of saturating CRF peptide response;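 active = activation of at least 50%, plus an integration ratio under a set limit after plate pattern correction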;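 note: plate controls were neutral control wells without compound for no effect and CRF at EC100 for full effect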
RTF Ca sens inh: cardiac RTF calcium sensitivity inhibitors, primary screen, biochemical, IANBD-TnC fluorescence, EC70 calcium. IANBD-labeled cardiac RTF, Ca2+ fluorescence. inhibition, % at 7.15 µM. actives 0.12% (n = 340,000). AID 493244, 2011;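 active = inhibition above the mean inhibition of all tested compounds plus 3 SD, cut at about 17% in these data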;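 note: assay run at fixed EC70 calcium of 1.6 mM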
CRFBP-R2 block: antagonists of CRF-BP/CRF-R2 complex, primary screen, cell-based, HEK293, calcium dye fluorescence, uHTS | inhibition, % at 11.8 µM | CRF-induced calcium fluorescence | AID 588475, 2011 | actives 0.59% (n = 350,000);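 active = inhibition of the ligand-induced calcium signal above about 50% at the single tested concentration, limit read from the data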
* = called active by the depositor; i = inactive; . = not tested or not shown; + = active, no number.

SMILES	cardiac RTF act	CRFBP-R2 agonist	RTF Ca sens inh	CRFBP-R2 block
CCOC(=O)C1=C(CSc2nc(-c3ccccc3)ccc2C#N)OC(N)=C(C#N)C1c1ccc(OC)cc1 (stereo not given)	11	50*	-14	-88
CCCn1nc(C(=O)NNC(=O)CSC(C)C(=O)Nc2cc(C)on2)c2ccccc2c1=O (stereo not given)	-1	1	0	7
COc1ccc(S(=O)(=O)N(C)CC(=O)NC2CCCCC2)cc1OC	0	0	4	51*
CC(=O)Nc1ccc(S(=O)(=O)N2CCC(NC(C)=O)(c3cccc(F)c3)CC2)cc1	5	-7	3	51*
O=C(COc1ccccc1C(=O)c1cnn(-c2ccccc2)c1)Nc1ccc2ccccc2c1	3	15	-5	141*
Cc1c(CN2CCCC(C(=O)c3cccc(OC(C)C)c3)C2)c(=O)n(-c2ccccc2)n1C (stereo not given)	11	-2	1	-4
O=C(COc1cccc(C(F)(F)F)c1)NNC(=O)Cn1c(=O)cnc2ccccc21	5	0	6	19
NS(=O)(=O)c1ccc(N=Nc2c[nH]c(=O)c(O)c2)cc1	58*	4	-37	-13
Cc1ccccc1C(=O)NNC(=S)NC(=O)c1ccc(Cl)cc1Cl	-14	158*	2	-62
CCN1CC=C2C(C1)C(c1ccc(Cl)s1)C(C#N)=C(N)C2(C#N)C#N (stereo not given)	30*	44	-27	-20
C#CCOCCOCCOCCNc1nc(N2CCN(C(=O)CCCCCCCCCCNC(=O)[C@H](CCCCN)n3cc(C[C@@H](C)CC)nn3)CC2)nc(N2CCN(C(=O)CCCCCCCCCCNC(=O)[C@H](CCCCN)n3cc(C[C@@H](C)CC)nn3)CC2)n1	-1	92*	0	-142
COc1ccc(C2CC(c3ccc(Br)cc3)=NN2C(=O)CCC(=O)O)cc1OC (stereo not given)	-8	0	-4	56*
CN1CC=C2C(C#N)=C(N)C(C#N)(C#N)C(CCc3ccccc3)C2C1 (stereo not given)	35*	59*	-28	-59
CCCN(CC(=O)Nc1ccccc1OC)C(=O)c1ccc(COc2ccccc2)o1	-3	0	1	2
O=c1nc(N/N=C/C=C/c2ccccc2)cn[nH]1	1	1	-5	98*
CC1(c2ccc(OC(F)F)cc2)NC(=O)N(CC(=O)Nc2cccnc2Cl)C1=O (stereo not given)	-1	96*	-1	-52
Cc1ccccc1NC(=O)Cc1nc(COC(=O)c2cc([N+](=O)[O-])ccc2NCCO)cs1	-6	2	4	61*
CC[C@@]1(C(=O)OC)N[C@H](CN(C)C(=O)Nc2ccc(OC)cc2)[C@@H]2C(=O)N(Cc3ccccc3)C(=O)[C@@H]21	-3	0	-1	-10
COC(=O)C1CCN(C(=O)c2cc(OC)c(OC)c(OC)c2)CC1	5	0	-16	4
CCCCn1c(N)c(N(CCOC)C(=O)CSc2nnc(-c3ccc(F)cc3)n2N)c(=O)[nH]c1=O	0	0	-20	-11
COc1cccc(-c2cc(C(=O)NC3CCCCC3)no2)c1	-4	0	-16	10
CCc1ccc(-c2cc3c(=O)n(CC(=O)NCCCN4CCC(Cc5ccccc5)CC4)nc(C)n3n2)cc1	0	2	4	101*
CCN1CCN(c2ccc(S(=O)(=O)N3CCOCC3)cc2NC(=O)c2cc(Cl)nc3ccccc23)CC1	-5	-1	-8	82*
C[n+]1c2cc(N)ccc2cc2ccc(N)cc21	+	225*	i	-209
Cc1ccc(S(=O)(=O)Nc2ccc3cc([N+](=O)[O-])ccc3c2[N+](=O)[O-])cc1	-2	6	1	81*
SMILES	cardiac RTF act	CRFBP-R2 agonist	RTF Ca sens inh	CRFBP-R2 block
Cc1noc(C(F)(F)F)c1C(=O)NNC(=O)c1cccc(C(F)(F)F)c1	7	2	2	114*
Cc1ccc(S(=O)(=O)N/N=C/c2ccc(C(=O)O)cc2)cc1	1	0	0	2
CCc1ccc(NC(=O)CSc2nc(CSc3ccc(C)cc3)cc(=O)[nH]2)cc1	-3	-1	-11	10
CCOC(CNc1ncnc2c1cnn2C)OCC	8	-2	-10	0
CC(=O)N1c2ccc(S(=O)(=O)N3CCCC3)cc2CC1C(=O)NCc1ccc(N(C)C)cc1 (stereo not given)	1	1	-4	5
O=C(NNC(=O)c1cc2cc(OC(F)(F)F)ccc2[nH]1)c1cccc(C(F)(F)F)c1	-3	-1	-1	45
Nc1nnnn1/N=C/c1cc(Cl)ccc1O	4	34	-15	-17
COc1ccc(C2N(Cc3ccccc3)CC(=O)N2/N=C(\C)c2ccccc2)cc1 (stereo not given)	1	1	2	81*
COc1ccccc1C(=O)NC(CCSC)C(=O)NC1CC1 (stereo not given)	2	-1	1	10

Screening results: PubChem BioAssay, several laboratories
